AmpC inh no detg = inhibitors of E. coli AmpC beta-lactamase without detergent; P00811; AmpC nitrocefin hydrolysis, absorbance 480 nm, 0.0001% Triton; Potency, µM (highest dose often 57.1 µM), for the others: at the top dose activity change, negative = inhibition, most hits filed as inhibitors; actives 0.52% (n = 330,000); AID 485341;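 also: plate controls were no compound for no effect and no enzyme for full effect; nearly all actives have a fitted effect of over 20% in size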
Target sequence (P00811 whole entry, looked up): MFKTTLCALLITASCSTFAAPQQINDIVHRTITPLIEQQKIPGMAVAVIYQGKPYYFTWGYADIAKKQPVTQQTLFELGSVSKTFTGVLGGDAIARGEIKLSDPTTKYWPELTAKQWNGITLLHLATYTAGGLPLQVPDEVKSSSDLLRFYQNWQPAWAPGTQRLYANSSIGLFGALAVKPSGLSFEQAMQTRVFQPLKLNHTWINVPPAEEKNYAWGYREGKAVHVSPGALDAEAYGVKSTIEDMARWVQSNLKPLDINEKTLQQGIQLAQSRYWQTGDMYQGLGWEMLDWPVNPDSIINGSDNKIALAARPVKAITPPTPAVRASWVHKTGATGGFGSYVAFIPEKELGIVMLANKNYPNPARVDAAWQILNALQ
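20 mM phosphate pH 7.0 + 0.01% (detergent screen) or 0.0001% Triton X-100; 5.3 nM AmpC reagent; cpd preinc 15 min RT; nitrocefin (800 uM stock) to start; A480 q20 s × 4 min; Activity was normalised to no-enzyme and no-compound control wells.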
Pf growth 96h = P. falciparum growth inhibition at 96 hour, primary screen for plastid delayed-death inhibitors. P. falciparum luciferase reporter growth, 96 h. Potency, µM (top dose mostly 28.7 µM), for inactives: top-dose activity change, negative = inhibition, usual class: inhibitors. actives 6.9% (n = 320,000). AID 504834
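Delayed-death screen, second-generation endpoint: infected erythrocytes, 2% hematocrit, 0.05% parasitemia final; 96 hours at 37 C, 5% CO2; luciferase detection reagent; luminescence decrease equals reduced growth.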
AMA1-RON2 inh = inhibitors of Plasmodium falciparum AMA1-RON2 interaction | AlphaScreen AMA1-biotinylated RON2 peptide binding | Potency, µM (doses to about 58.2 µM), for inactives: at the highest dose activity change, negative = inhibition, most hits filed as inhibitors | AID 720542 | actives 0.2% (n = 360,000);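 also: 0% = vehicle wells and -100% = peptide control; nearly all actives have a fitted effect of over 45% in size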
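AMA1 (3D7) with his tag at 25 nM final met compounds first, then biotinylated RON2 peptide at 25 nM; detection used donor plus acceptor beads, 10 µg/mL apiece, read by AlphaScreen after 30 min at room temperature.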
HCV inh = inhibitors of hepatitis C virus infection. Huh7.5.1 HCVcc-Cre infection, luciferase reporter, 44 h. Potency, µM (highest dose often 41.8 µM), inactives show top-dose activity change, negative = inhibition, actives largely listed as inhibitors. actives 3.4% (n = 340,000). AID 651820
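Cells (1,000/well) were plated 4 h before compound, then infected with HCVcc-Cre virus (~0.5 moi). After 44 h further culture, infection was read as luciferase luminescence following a 15 min substrate incubation at room temperature.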
Pf growth 48h = inhibits P. falciparum growth in the first generation, 48 h; P. falciparum luciferase growth in erythrocytes, 48 h; Potency, µM (top dose mostly 28.7 µM), for inactives: top-dose activity change, negative = inhibition, most hits filed as inhibitors; actives 5.9% (n = 310,000); AID 504832
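Luciferase-expressing P. falciparum in infected erythrocytes (2% hematocrit, 0.1% parasitemia final) in RPMI 1640/0.5% Albumax were exposed to compound for 48 hours at 37 C, 5% CO2; growth read as luminescence.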
AmpC detergent = blocks E. coli AmpC beta-lactamase in detergent assay. P00811. AmpC hydrolysis of nitrocefin, absorbance 480 nm, 0.01% Triton. actives 0.041% (n = 370,000). Potency, µM (titrated, usually from 114 µM), without a hit: top-dose activity change, negative = inhibition, hits mostly inhibitors;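 also: 0% = no-compound wells and -100% = no-enzyme wells; nearly all actives have a fitted effect of over 25% in size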
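AmpC (5.3 nM in the dispensed reagent) in 20 mM phosphate pH 7.0 with 0.01% (detergent screen) or 0.0001% Triton X-100 was preincubated with compounds for 15 min at room temperature. Nitrocefin was then added from an 800 uM solution, and hydrolysis was followed at 480 nm.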
* marks the source's active call; other numbers are inactive results; ? = inconclusive; nt = not tested or not shown; ! = not confirmed by another sample. Shown are actives, neighbours in structure and some others; about 11% of the full set was active somewhere. Calls follow the shape of the dose curve; as a rule, active = well fitted curve in the direction sought with a large enough effect; inconclusive = small, poorly fitted or top-dose-only effect, or another doubt; inactive = no such curve, though single readings can be large; an effect the other way counts as inactive or inconclusive. Unless noted, % is scaled to controls: 0 for no effect and ±100 for the full control effect; potency is read from the fitted curve at half-maximal effect.

SMILES | AmpC inh no detg | Pf growth 96h | AMA1-RON2 inh | HCV inh | Pf growth 48h | AmpC detergent
COc1ccc(-c2noc(CN(C(=O)C(C)Oc3ccc(C)cc3)C(C)C)n2)cc1 (stereo unspecified) | nt | nt | nt | nt | nt | 13%
Cc1ccc(N(CC(=O)NCCSc2ccccc2)S(=O)(=O)c2ccc(F)cc2)cc1 | nt | nt | nt | nt | nt | 14%
COCCNC(=S)N1CCc2cc(OC)c(OC)cc2C1COc1cc(C)cc(C)c1 (stereo unspecified) | 141% | ? | ? | ? | 12µM* | 0%
CCSc1nc(-c2cccs2)nc2ccccc12 | -33% | 42% | 36% | 4µM* | -27% | -4%
COc1cc2ncnc(NCc3ccccc3Cl)c2cc1OC | 52% | ? | -10% | -21% | ? | 8%
O=C(Nc1ccc(S(=O)(=O)N2CCCCC2)cc1)c1ccc(CN2CCc3ccccc3C2)cc1 | -12% | 7.4µM* | -12% | 35µM* | ? | 0%
O=C(N/N=C\c1cc2c(cc1Cl)OCO2)c1cccnc1 | -13% | ? | 20% | -2% | -27% | -8%
CC1CCCCN1S(=O)(=O)c1ccc2c(c1)oc(=O)n2CC(=O)Nc1ccc(Cl)cc1 (stereo unspecified) | nt | nt | nt | nt | nt | 7%
CC(=O)c1c(C(C)=O)c(C)n(-c2cccc([N+](=O)[O-])c2)c1C | -24% | 9.3µM* | -2% | -8% | -4% | 1%
Cc1ccc(NC(=O)c2ccc3c(c2)CCN3S(C)(=O)=O)cc1C | -13% | 0% | 16% | 11µM* | 59% | -19%
CCC(CC)C(=O)Nc1cccc(-c2nc3ncccn3c2C)c1 | nt | nt | nt | nt | nt | 19%
COc1cc(NC(=O)CN2C(=O)C(c3ccc(C)cc3)=NC23CCCCC3)cc(OC)c1 | nt | nt | nt | nt | nt | 13%
COc1ccc2cc(S(=O)(=O)c3ccccc3F)c(=O)oc2c1 | nt | nt | nt | nt | nt | 19%
CC(=O)Nc1cccc(C(=O)/C=C/c2ccc(/C=C/C(=O)c3cccc(NC(C)=O)c3)cc2)c1 | -15% | 9.3µM* | nt | ? | 2.9µM* | -1%
O=C(/C=C/c1ccc(F)cc1)NC(=S)NNC(=O)c1cnccn1 | -9% | 8.3µM* | 6% | ? | 3.3µM* | 1%
COc1ccc(-n2nnnc2CNC(=O)C(=O)c2c[nH]c3ccccc23)cc1 | -30% | 10% | 4% | ? | ? | -11%
Cc1ccc(-n2c(SCc3ccccc3F)nc3[nH]ncc3c2=O)cc1Cl | nt | nt | nt | nt | nt | 12%
COc1ccc(S(=O)(=O)N2CCC(n3cnc4cc(C(F)(F)F)ccc43)CC2)cc1 | 105% | -6% | 2% | 3% | 5.2µM* | 3%
COc1ccc(Cl)cc1NC(=O)c1sc(-n2nc(C)c(Cc3ccccc3)c2C)nc1C | nt | nt | nt | nt | nt | 20%
CC(=O)c1ccc(N2CCN(C(=O)c3ccc4c(=O)n(-c5ccccc5)c(=O)[nH]c4c3)CC2)cc1 | 18% | ? | 2% | ? | 10µM* | -9%
Cc1ccc(S(=O)(=O)N2CCN(C(=O)c3n[nH]c4ccccc34)CC2)cc1 | -13% | 12µM* | -12% | 0% | 2.6µM* | 14%
Cc1cccc(NC(=O)CSc2nnc(-c3ccco3)c(-c3ccco3)n2)c1 | 16µM* | 1% | ? | ? | 3% | 8%
CCC(Oc1ccccc1)C(=O)N1CCN(Cc2cc(=O)n3nc(-c4cccc(C)c4)sc3n2)CC1 (stereo unspecified) | nt | nt | nt | nt | nt | -6%
CCCCOc1ccc(CSC2=NCCN2)cc1[N+](=O)[O-] | -1% | 13µM* | 6% | ? | ? | -4%
CCc1ccc(NC(=O)Cn2c(=O)c(-c3ccccc3NC(C)=O)nc3ccccc32)cc1 | nt | nt | nt | nt | nt | 3%
SMILES | AmpC inh no detg | Pf growth 96h | AMA1-RON2 inh | HCV inh | Pf growth 48h | AmpC detergent
COc1ccc(C(=O)CC2(O)C(=O)Nc3c(C)cccc32)c(OC)c1OC (stereo unspecified) | nt | nt | nt | nt | nt | 2%
CCCC(=O)c1ccc(N2CCN(C(=O)OCC)CC2)c(F)c1 | 1% | 9.3µM* | 3% | -13% | 5% | -3%
CCOc1cc(CNCc2ccc(C(=O)O)cc2)ccc1OC | -21% | 6% | -20% | 13% | 8% | 2%
Cc1c(F)cccc1NC(=O)C1CCCN1S(=O)(=O)c1ccc(F)cc1 (stereo unspecified) | nt | nt | nt | nt | nt | -3%
Cc1ccc(S(=O)(=O)N2CCN(C(=O)c3cc4c(s3)CCCC4)CC2)c(C)c1 | -17% | ? | -6% | ? | ? | ?
CC1=C(C(=O)OCc2ccccc2)C(c2ccccc2Br)NC(=O)N1 (stereo unspecified) | -16% | 66% | 6% | 10µM* | 9% | -13%
O=C(Nc1nc2n(n1)C(c1ccc(Cl)cc1)C=C(c1ccccc1)N2)c1ccco1 (stereo unspecified) | nt | nt | nt | nt | nt | -7%
CCOC(=O)c1c(-c2cccs2)csc1NC(=O)CN(CC)CC | -12% | ? | 15% | 11µM* | ? | ?
c1ccc(Nc2nc(N3CCCC3)nc(N3CCCC3)n2)cc1 | -18% | 12µM* | -9% | ? | nt | -13%
Cc1[nH]c2ccc(C(=O)OC(C)C(=O)NC3CCCCC3C)cc2c1C (stereo unspecified) | 0% | ? | -4% | 22µM* | 4.7µM* | -2%
CCOc1ccc(NC(=O)N2CCOc3ccccc32)cc1 | nt | nt | nt | nt | nt | 17%
Cc1nn2c([nH]c(=O)c3ccccc32)c1C=O | -9% | 12µM* | 6% | 31% | ? | ?
COc1ccc(OC)c(NC(=O)CSc2sc3c(O)cc(=O)[nH]c3c2C#N)c1 | -20% | -4% | ? | -2% | 19% | 4%
COc1ccccc1CNC(=O)[C@H](Cc1c[nH]c2ccccc12)NC(=O)[C@@H]1Cc2ccccc2CN1 | -23% | 10µM* | 19% | -26% | ? | -13%
C#CCOCCOCCOCCNc1nc(N2CCN(C(=O)[C@H]([C@@H](C)CC)n3cc([C@@H](N)CC(C)C)nn3)CC2)nc(N2CCN(C(=O)[C@H](Cc3ccc(O)cc3)n3cc([C@@H](N)C(C)CC)nn3)CC2)n1 (stereo partly specified) | 202% | 5.2µM* | 2% | 0% | 5.2µM* | 2%
Cc1cccc(OCCn2nnc3sc4c(c3c2=O)CCCC4)c1 | nt | nt | nt | nt | nt | -1%
N#C/C(=C\c1ccccc1)C(=O)N1CCC(C(N)=O)CC1 | -5% | -14% | 2% | -10% | -17% | -7%
Cc1ccc(S(=O)(=O)N2CCN(S(=O)(=O)c3ccc(C)cc3)C2c2ccccc2)cc1 | -7% | nt | 3% | 1% | ? | ?
CCOc1ccccc1C(=O)NC1CCN(Cc2nnnn2C2CCCC2)CC1 | 69% | 13µM* | 2% | 4% | ? | ?
Cc1cccc(CCNC(=O)C2CCN(c3ncnc4c3nc3n4CCCCC3)CC2)c1 | nt | nt | nt | nt | nt | 8%

Bioassay records: PubChem BioAssay, National Center for Advancing Translational Sciences (NCATS)
